Where a name gives a salt, the structure may show the parent alone.
Legend:
Test in all cases: Euclidean distance of Cell Painting phenotypic profile (signed KS, 77 features) to DMSO centroid (dimensionless distance); 5 or 10 uM (library dependent); higher = stronger phenotypic change vs DMSO (phenoactivity)
Conditions in all cases: 48 h
[1] = test system: 786-O
In short: (§1)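 Five cancer lines, together with a healthy fibroblast line, received library compounds for 48 h at a library-dependent 10 or 5 uM and 0.1% DMSO final. Harmony then derived 77 features from confocal 20X images (9 fields/well) of the stained cells, scoring each as a signed Kolmogorov-Smirnov statistic against same-plate vehicle wells. After plate-position correction, correlation weighting and replicate averaging at the top dose, phenoactivity was taken as each profile's Euclidean distance to the median vehicle profile.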

[2] = test system: A549
In short: as §1

[3] = test system: DU145
In short: as §1

[4] = test system: FB
In short: as §1

[5] = test system: HEPG2
In short: as §1

[6] = test system: OVCAR4
In short: as §1

Row | SMILES | Euclidean distance [1] | Euclidean distance [2] | Euclidean distance [3] | Euclidean distance [4] | Euclidean distance [5] | Euclidean distance [6]
1 | O=C(O)/C=C/c1ccc(Cn2ccnc2)cc1 [Ozagrel] | 1.04 | 0.773 | 1.51 | 0.921 | 0.736 | 1.43
2 | CS(=O)(=O)Nc1ccc([N+](=O)[O-])cc1Oc1ccccc1 [Nimesulide] | 1.43 | 1.21 | 0.674 | 1.03 | 1.82 | 1.8
3 | O=C(Nc1cc(C(F)(F)F)cc(C(F)(F)F)c1)c1cc(Cl)ccc1O | 0.884 | 0.772 | 1.02 | 1.14 | 0.971 | 1.48
4 | CN[C@@H](C)C(=O)N[C@H](C(=O)N1CCC[C@H]1C(=O)Nc1snnc1-c1ccccc1)C1CCCCC1 | 0.872 | 1.58 | 0.883 | 1.38 | 0.88 | 3.41
5 | CCOc1ccc2nc3cc(N)ccc3c(N)c2c1 [Ethacridine lactate monohydrate] | 2.72 | 2.06 | 3.08 | 3.62 | 3.62 | 1.62
6 | CCCSc1ccc2[nH]c(NC(=O)OC)nc2c1 [Albendazole] | 2.6 | 2.42 | 2.81 | 2.49 | 2.15 | 2.48
7 | COc1ccc(NS(=O)(=O)c2sc3ccc(Cl)cc3c2C)cc1N1CCNCC1 | 2.31 | 1.39 | 1.12 | 1.13 | 1.35 | 1.29
8 | Cc1cc(Nc2cc(N3CCN(C)CC3)nc(/C=C/c3ccccc3)n2)n[nH]1 [ENMD-2076 L-(+)-Tartaric acid] | 2.7 | 3.58 | 2.34 | 3.64 | 2.99 | 2.91
9 | Cc1cc(C(C)(C)C)c(O)c(C(C)(C)C)c1 [Butylated hydroxytoluene] | 0.873 | 0.945 | 0.885 | 0.657 | 1.03 | 0.752
10 | C[C@@H]1COC(Nc2ccc3ncnc(Nc4ccc(OCc5nccs5)c(Cl)c4)c3c2)=N1 [Varlitinib] | 1.45 | 1.22 | 1.15 | 1.15 | 2.16 | 1.56
11 | O=C(O)COC(=O)Cc1ccccc1Nc1c(Cl)cccc1Cl [Aceclofenac] | 1.26 | 0.455 | 1.1 | 0.795 | 0.607 | 0.86
12 | C[C@H]1COc2c(N3CCN(C)CC3)c(F)cc3c(=O)c(C(=O)O)cn1c23 [Levofloxacin hydrate] | 1.06 | 0.678 | 1.07 | 1.25 | 0.54 | 1.57
13 | Nc1nc2c(ncn2COCCO)c(=O)[nH]1 [Aciclovir] | 1.1 | 1.17 | 1.08 | 1.32 | 1.25 | 1.37
14 | O=C(Nc1nc(-c2cc(Cl)cs2)c(N2CCN(C3CCCCC3)CC2)s1)c1cnc(N2CCC(C(=O)O)CC2)c(Cl)c1 [Avatrombopag] | 1.81 | 0.802 | 1.84 | 0.858 | 1.41 | 1.05
15 | C=CCNC1=C2C[C@@H](C)C[C@H](OC)[C@H](O)[C@@H](C)/C=C(\C)[C@H](OC(N)=O)[C@@H](OC)/C=C\C=C(/C)C(=O)NC(=CC1=O)C2=O | 2.85 | 2.95 | 4.51 | 3.47 | 3.86 | 2.72
16 | COCC(=O)NC/C=C/c1ccc2ncnc(Nc3ccc(Oc4ccc(C)nc4)c(C)c3)c2c1 | 0.785 | 1.34 | 1.13 | 0.952 | 0.896 | 0.777
17 | C[C@H]1[C@H](OC(=O)CCC(=O)O)O[C@@H]2O[C@@]3(C)CC[C@H]4[C@H](C)CC[C@@H]1[C@@]24OO3 [Artesunate] | 1.44 | 2.06 | 1.01 | 1.66 | 1.03 | 1.88
18 | O=C(O)/C=C/c1cnc[nH]1 [Urocanic acid] | 1.13 | 0.682 | 0.798 | 0.718 | 0.554 | 1.26
19 | Cc1ccc2c(Cl)cc(Cl)c(O)c2n1 [Chlorquinaldol] | 2.59 | 2.3 | 1.54 | 2.53 | 2.09 | 2.94
20 | O=C(NC[C@H]1CN(c2ccc(N3CCOCC3=O)cc2)C(=O)O1)c1ccc(Cl)s1 [Rivaroxaban] | 1.33 | 1.15 | 0.946 | 0.949 | 0.52 | 1.51
21 | CCN1CC(CCN2CCOCC2)C(c2ccccc2)(c2ccccc2)C1=O (centres undefined) [Doxapram HCl] | 0.672 | 0.512 | 0.481 | 0.699 | 0.498 | 0.962
22 | Cn1c(=O)c2[nH]c(Br)nc2n(C)c1=O [Pamabrom] | 0.794 | 0.799 | 1.56 | 1.18 | 0.337 | 0.81
23 | O=c1oc2cc(O)ccc2s1 [Tioxolone] | 1.49 | 0.671 | 0.857 | 0.922 | 2.64 | 1.29
24 | C[C@H]1[C@H](C)CC[C@]2(C(=O)O)CC[C@]3(C)C(=CC[C@@H]4[C@@]5(C)C[C@@H](O)[C@H](O)[C@@](C)(CO)[C@@H]5[C@H](O)C[C@]43C)[C@H]12 [Madecassic acid] | 0.661 | 0.291 | 0.775 | 0.741 | 0.461 | 0.968

Source: the supplement of paper PMC10127200
